From PubChem BioAssay
GLP-1R inv ag: qHTS of GLP-1 Receptor Inverse Agonists (Inhibition Mode). AID 624417, 2012. HEK293 GLP-1R CRE-luciferase, luminescence, 24 h; GLP-1R form is constitutively active. Potency, µM (top dose mostly 38.3 µM), for the others: top-dose activity change, negative = inhibition, usual class: inhibitors. Glucagon-like peptide 1 receptor (Homo sapiens), P43220. 410,000 tested, 1.6% active; further: potency means the concentration at half of the fitted maximal effect; on the % scale 0 is the no-effect control and ±100 the full control effect; nearly all actives have a fitted effect of over 55% in size
Target sequence (P43220 whole entry, looked up): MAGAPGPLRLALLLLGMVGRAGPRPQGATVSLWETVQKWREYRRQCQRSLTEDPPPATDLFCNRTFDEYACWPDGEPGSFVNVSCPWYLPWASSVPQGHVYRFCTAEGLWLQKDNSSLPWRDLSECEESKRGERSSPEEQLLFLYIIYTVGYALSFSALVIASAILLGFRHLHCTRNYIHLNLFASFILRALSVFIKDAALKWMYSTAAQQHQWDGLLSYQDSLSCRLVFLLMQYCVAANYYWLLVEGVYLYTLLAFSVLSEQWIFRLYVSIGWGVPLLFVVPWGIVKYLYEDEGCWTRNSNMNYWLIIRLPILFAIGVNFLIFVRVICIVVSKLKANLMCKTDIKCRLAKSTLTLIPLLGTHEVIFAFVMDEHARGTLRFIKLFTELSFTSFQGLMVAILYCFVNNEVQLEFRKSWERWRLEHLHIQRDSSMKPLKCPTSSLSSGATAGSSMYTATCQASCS
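HEK293 cells stably co-expressing constitutively active GLP-1R and a cAMP-responsive luciferase reporter were seeded in DMEM with 10% Nu serum, given compounds after 12 h, and incubated 24 h at 37 deg C. Luminescence was then read.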
GLP1R ag: qHTS of GLP-1 Receptor Agonists. HEK293 GLP-1R CRE-luciferase, luminescence, 4-6 h; cells express a hypersensitive GLP-1R form. 380,000 tested, 0.007% active. Glucagon-like peptide 1 receptor (Homo sapiens), P43220. Potency, µM (top dose mostly 45.6 µM), inactives show at the top dose activation, usual class: activators; further: potency means the concentration at half of the fitted maximal effect; % of control where 0% means no effect
D3 antag: qHTS of D3 Dopamine Receptor Antagonist: qHTS; D(3) dopamine receptor (Homo sapiens), P35462; D3R cells, DiscoveRx beta-arrestin luminescence, antagonist mode; active compounds read low; max response, negative = inhibition, %; 360,000 tested, 2.5% active; AID 652054, 2013; in the data active means max response below about -50%; inconclusive means no clear call, values can overlap the other calls; further: on the % scale 0 is the no-effect control and ±100 the full control effect
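Cells plated overnight at 1500 cells/well, then exposed to library compounds with dopamine controls for 90 minutes at 37 degrees C. DiscoveRx reagent added for 30–60 minutes at room temperature; luminescence read, quantitative HTS format.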
DRD3 agonist: qHTS of D3 Dopamine Receptor Agonist: qHTS | max activation, % | D3R DiscoveRx beta-arrestin cells, luminescence, 90 min | 410,000 tested, 0.58% active; in the data active means max activation above about 30%; further: 0% is about no effect
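Cells at 1500/well, incubated overnight, then treated with pinned compounds (dopamine as control) for 90 min at 37 degrees C. DiscoveRx reagent added for 30 - 60 minutes at room temperature; luminescence read.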
Active calls of the source: *; ? = inconclusive; · = no result given. This is a sample that favours compounds with a hit; in the whole collection about 4.3% have one here. Unless noted, the call rests on the fitted dose curve; in most records, active means well fitted curve in the direction sought with a large enough effect; inconclusive means small, poorly fitted or top-dose-only effect, or another doubt; inactive means no such curve, though single readings can be large; an effect the other way counts as inactive or inconclusive.

SMILES	GLP-1R inv ag	GLP1R ag	D3 antag	DRD3 agonist
Cc1c(CNC2CCCCC2)c(C(=O)O)c(C)n1Cc1ccccc1F	-4.2%	·	·	-15.9
COc1cc(OC)c(NC(=O)NCc2ccc3c(c2)CCN3C(=O)c2ccccc2)cc1Cl	-13.4%	·	·	-11.4
O=C(Nc1ccccn1)c1ccc(Cl)c([N+](=O)[O-])c1	7.8%	3.3%	-11.1	-5.9
COCCNC(=O)CSc1nc2ccccc2nc1Cc1ccc(C)cc1	1.8%	0.9%	·	2.0
COc1ccccc1C(C[N+](=O)[O-])c1c[nH]c2ccccc12 (centres undefined)	10µM*	5.4%	-16.7	-6.0
CC(C)(C)c1ccc(C(=O)Nc2nnc(C3=COCCO3)o2)cc1	-19.0%	-21.1%	-71.2*	-14.4
O=C(NNC1=C(C(=O)C(F)(F)F)CCC1)c1cccc(Cl)c1	2.82µM*	1.1%	98.4	5.9
CCc1ccc2[nH]c(O)c(N=NC3=NC(=O)CS3)c2c1	2.8%	-0.4%	-5.7	-4.5
c1ccc(Nc2nc(NCC3CCCO3)c3ccccc3n2)cc1 (centres undefined)	8.91µM*	-2.0%	10.2	-2.9
CCSC1=NC2(CCN(C(=O)NC3CCCCC3)CC2)N=C1c1ccc(C)c(C)c1	-0.7%	·	·	-3.4
COc1cccc(OCCNCc2ccccc2)c1	-27.8%	4.0%	-79.0*	-15.2
O=C(C1CN(C(=O)c2cc3cc(Cl)ccc3o2)c2ccccc2O1)N1CCCCC1 (centres undefined)	11.2µM*	-24.6%	5.6	2.3
CC(C)c1ccc(NC(=O)CSc2ncnc3c2sc2ccccc23)cc1	12.2%	·	·	0.0
COCCN(Cc1ccco1)C(=O)c1cc2c(Cl)nc3ccc(C)cc3c2s1	6.3%	·	·	4.6
CCOc1ccc(NC(=O)CC2C(=O)N(c3ccccc3)C(=O)N2CCc2sccc2C)cc1 (centres undefined)	?	·	·	0.7
CCOc1ccc(NC(=O)CN2CCN(c3ccc(Cl)cc3)CC2)cc1	2.4%	·	·	-0.9
Cc1ccc(CN2CCC(CO)(CC3CCCCO3)CC2)o1 (centres undefined)	10.6%	3.0%	-62.9*	-13.4
O=C1CN(C(=O)c2ccc(Br)o2)C(c2ccc(F)cc2)c2cc(Cl)ccc2N1 (centres undefined)	3.55µM*	-3.8%	0.0	2.4
CC1(C)CC(=O)c2c(O)cc(OCC(=O)Nc3ccc(CCO)cc3)cc2O1	-7.8%	13.4%	17.2	34.0*
CCC(CO)Oc1cc(NCc2ccc(F)cc2)c2ncn(C(C)C)c2c1 (centres undefined)	12.6%	5.8%	0.0	7.7
COc1ccc(/C=C/C(=O)c2ccccc2)c(OC)c1	?	1.3%	2.6	-2.7
Cc1cc(O)c(C(c2cccc(Cl)c2)N2CCN(c3ccccc3)CC2)c(=O)n1Cc1ccco1 (centres undefined)	?	·	·	-12.5
O=C(c1cc2sccc2n1Cc1ccccc1)N1CCCc2ccccc21	10µM*	-0.4%	-16.1	-8.9
Cc1cccc(C2=NN(c3ccccc3)[C@H](CO)[C@H]2c2ccccc2)c1	?	1.9%	13.7	41.7*
COc1ccc(-c2cc(C(F)F)n3ncc(C(=O)N4CCCCC4)c3n2)cc1	3.9%	?	14.1	-1.6
SMILES	GLP-1R inv ag	GLP1R ag	D3 antag	DRD3 agonist
Cc1ccc(OCC(O)CN2CCN(CCO)CC2)c(C)c1 (centres undefined)	?	-5.8%	-14.9	-11.3
Cc1ccc(C)c(C(C)NC(=S)NC2CCCCC2)c1 (centres undefined)	2.82µM*	0.8%	5.8	7.9
Cc1ccc(C)c(OCC(O)CN2CCC(CN3C(=O)c4cccc5cccc(c45)C3=O)CC2)c1 (centres undefined)	?	-3.8%	?	-8.8
O=C(Nc1ccccc1C(F)(F)F)C1CCN(S(=O)(=O)Cc2ccccc2)CC1	-18.7%	·	·	2.6
COC(=O)C1=C(Cn2cnc3ccccc32)NC(=O)NC1c1cc(C)ccc1C (centres undefined)	?	-10.7%	59.1	39.6*
COc1ccccc1N1CCN(CC(O)COCCOc2ccc(Br)cc2)CC1 (centres undefined)	?	7.8%	-86.4*	-12.5
CCOC(=O)C1=C(CNCCc2ccc(Cl)cc2)NC(=O)NC1c1cccc([N+](=O)[O-])c1 (centres undefined)	10µM*	11.0%	20.9	-5.8
CCOc1sc2nc(C)n(CC(=O)Nc3cccc(C)c3)c(=O)c2c1C	-8.6%	-1.0%	·	-6.6
CN1CCc2c(sc(NC(=O)Cc3ccccc3)c2C(N)=O)C1	0.0%	-0.7%	-26.9	-7.9
CCc1c(C)c2ccc(OCC(=O)NCC3CCC(C(=O)O)CC3)cc2oc1=O (centres undefined)	16.0%	3.8%	-13.8	13.9
COc1ccc(C(CNC(=S)NCc2ccccc2)N2CCCC2)cc1 (centres undefined)	?	0.7%	-57.8*	-34.8
CNc1cccc(-c2cccc(O)c2)n1	18.5%	10.2%	-53.0*	-15.3
CCOC(=O)C(CC(=O)O)N1CCCCC1 (centres undefined)	3.4%	-1.5%	-1.3	-10.6
CCCCCOc1ccc(C(=O)N(Cc2ccccc2)C2CCS(=O)(=O)C2)cc1 (centres undefined)	?	·	·	4.6
O=C(CN1C(=O)NC2(CCCCC2)C1=O)Nc1cccc(S(=O)(=O)N2CCCC2)c1	21.3%	-3.6%	-15.6	2.3
O=S1(=O)CC(N2CCC(Cc3ccccc3)CC2)CN1C1CCCCC1 (centres undefined)	?	1.3%	-78.0*	-9.3
CCOc1ccc(C2=C(C=C(C#N)C#N)C(c3ccccc3)c3ccccc3O2)cc1 (centres undefined)	6.31µM*	-3.7%	?	-4.6
C/C(=N\NC(=O)C(C)Oc1ccc([N+](=O)[O-])cc1)c1ccccn1 (centres undefined)	?	-6.2%	-105.8*	-90.5
Cc1cnc(NC(=O)c2ccc(OCC3CCCO3)cc2)s1 (centres undefined)	5.01µM*	-5.0%	5.0	1.1
O=C(O)[C@H](O)[C@@H](O)[C@H](O[C@@H]1O[C@H](CO)[C@H](O)[C@H](O)[C@H]1O)[C@H](O)CO	·	·	·	-4.5
Cc1cccc(Oc2coc3cc(OCC(=O)NC4CCCCC4)ccc3c2=O)c1	-24.4%	·	·	0.6
S=C(NCc1ccccc1Cl)Nc1ccccc1Cl	?	17.8%	3.1	1.2
O=[N+]([O-])c1cc(C(F)(F)F)ccc1-n1nnc2ccccc21	-17.2%	10.9%	5.8	7.6
CCN(CC)c1nc(NN)nc(Nc2ccc(C)c(Cl)c2)n1	?	0.2%	-79.4*	-2.6
